Among all 410,000 compounds or so, about 18,000 (4.4%) were called active. About 7% were inconclusive and are not listed. This excerpt belongs to a sample that is enriched for actives. Unmarked numbers belong to inactive results. Rule as the data show it: active = activity change below about -60%; inconclusive = no clear call, values can overlap the other calls; inactive = above about -39%.
experiment: qHTS Assay for inhibitors of the human cytomegalovirus (HCMV); settings: HFF cells, HCMV-luciferase reporter, 72 h; at 57.5 µM; active compounds read low
Procedure, shortened: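 Screen run at 2 compound doses on HFFs infected with reporter HCMV, MOI 1 PFU/cell. Luciferase activity from cell lysates at 72 h post infection gave inhibition relative to buffer-only and Salinomycin wells.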
% is scaled to controls: 0 for no effect and ±100 for the full control effect.

Compound	activity change, negative = inhibition
CCN(c1ncnc2c1cnn2-c1ccc(C)cc1)C1CCCCC1	-79.6% (active)
COc1ccc(-c2onc(C)c2C)cc1S(=O)(=O)NCc1cccs1	86.9%
OC(COc1ccc(CN2CCSCC2)cc1)CN1CCCCC1 (stereo not drawn)	0%
COc1ccc2c(c1)c(=Cc1ccc(N(C)C)cc1)c1cc(-c3ccccc3)[n+](C)n12	-99.1% (active)
O=C(CN1CCN(c2ccccc2O)CC1)NC(=O)NCc1ccccc1	-4.33%
COc1ccc(CNC(=O)c2cc3c(-c4ccccc4F)nn(C)c3s2)c(OC)c1	-64.7% (active)
Cc1nc(S(=O)(=O)c2ccc(Br)cc2)nc2c1CCC2	6.93%
COC(=O)C1=C(c2ccccc2)c2ccccc2S(=O)(=O)N1CC(=O)Nc1ccccc1C(F)(F)F	-5.56%
O=c1[nH]c(=O)n(CCc2ccc(F)cc2)c(O)c1/C=N/N1CCCCC1	-4.21%
CC12CCC(C(=O)N(NC(=O)c3ccccc3O)C1=O)C2(C)C (stereo not drawn)	-81.2% (active)
CN(CC(=O)NCc1cccnc1)S(=O)(=O)c1cc(Cl)ccc1Cl	-21.9%
CCC(=O)N1c2ccccc2CC1C(=O)N1CCN(c2cccc(OC)c2)CC1 (stereo not drawn)	16.8%
CN(C)C(CNC(=O)c1cccc(S(=O)(=O)Nc2ccc(Br)cc2)c1)c1ccco1 (stereo not drawn)	-19.6%
CN=c1scc(-c2cc(OC)ccc2OC)n1/N=C/c1c(C)[nH]c2ccccc12	-85.5% (active)
CCc1ccccc1NC(=O)c1ccc2nc(CCc3ccccc3)oc2c1	30%
COC(=O)c1ccc2nc(-c3ccc(OC)c(OC)c3)c(Cc3ccccc3)n2c1	33.9%
COc1ccc(-c2cnn(C(C)(C)C(=O)Nc3ccccn3)c2)cc1OC	25%
COc1ccc(OC)c(NC(=O)/C=C/c2ccc(C)o2)c1	33%
COc1ccccc1C1C(C(=O)N2CCCCC2)=C(C)Nc2nc3ccccc3n21 (stereo not drawn)	1.21%
Cc1nc(NC(CC(C)C)C(=O)O)c2nc(C)oc2n1 (stereo not drawn)	-6.81%

Compound	activity change, negative = inhibition
O=C(Nc1ccc2nc(SCC(=O)N3CCCc4ccccc43)sc2c1)c1ccc(F)cc1	-5.14%
Cc1cc(NC(=O)c2ccc(-c3ccc(Cl)cc3)o2)cc(-c2nc3ncccc3o2)c1O	5.53%
CN1OC[C@@H]2CN(S(=O)(=O)c3cccc(C(F)(F)F)c3)[C@H](c3ccc(-c4cc5ccccc5o4)cc3)C[C@@H]21	-67.9% (active)
CCOc1ccccc1NC(=O)Cn1c2ncccc2c(=O)n1-c1ccc(C)c(C)c1	-10.1%
COc1ccc(NC(=O)CN(C)C(=O)c2cc(C3CC3)nn2-c2ccccc2)cc1	-100% (active)
CN(Cc1ccccc1)S(=O)(=O)c1ccc(F)c(C(=O)Nc2cccc(Cl)c2Cl)c1	6.47%
Clc1ccccc1CSc1nncn2c1cc1occc12	-18.9%
CCOc1cc(N2CCOCC2)c(OCC)cc1NC(=O)COc1cccc2cccnc12	-104% (active)
COc1ccc(CC(=O)N2CC3ON=C(c4c(F)cccc4Cl)C3C2)cc1OC (stereo not drawn)	-61.7% (active)
CCN(CC)c1nn2c(=O)c(C(=O)NCCc3ccccc3)cnc2s1	3.6%
CC(C)C(C(=O)NC(C)(C)CC(C)(C)C)N1C(=O)C(=O)c2ccccc21 (stereo not drawn)	229%
Cc1c(Cl)cccc1NC(=O)N1CCN(C(=O)c2nsc3ccccc23)CC1	0%
O=C(CCc1nc(CN2CCN(S(=O)(=O)c3ccc(F)cc3)CC2)no1)N1CCCCC1	-35.8%
Cc1ccc(NC(=O)COC(=O)C2CC2)cc1S(=O)(=O)N1CCOCC1	-3.87%
COCCN(Cc1ccco1)C(=O)Cn1ncc2c([nH]c3ccccc32)c1=O	1.17%
Cc1ccc(Nc2c(-c3ccc(N(C)C)cc3)nc3nc[nH]n23)cc1	-7.65%
Cc1cc(C)c(NC(=O)c2cc3sc(Cl)cc3n2C)c(C)c1	-0.202%
O=C(N/N=C/c1c(O)n(C2CC2)c(=S)[nH]c1=O)c1ccccc1Cl	-9.9%
COC(=O)c1[nH]c2cccc(C)c2c1NC(=O)CN1CCCc2ccccc21	52.8%
COc1ccccc1N1CCN(C(=O)C2CCN(S(=O)(=O)c3c(C)noc3/C=C/c3ccc(C)cc3)CC2)CC1	1.7%

Compound	activity change, negative = inhibition
Cc1cccc(N2CCN(C(=O)c3cc4c(=O)[nH]c5ccccc5c4n3C)CC2)c1C	-65.2% (active)
COc1ccc(CCC(=O)NCCc2csc(-c3ccc(Cl)cc3)n2)cc1	7.81%
COc1cc(Br)cc2cc(S(=O)(=O)c3ccccc3)c(=O)oc12	14.3%
Cc1ccc2c(=O)c(C(=O)c3cccc(Cl)c3)cn(CC(=O)NCc3ccccc3)c2n1	-12.2%
CCOc1ccc(Nc2nc(Cc3nnc(SCC(=O)c4ccc(C)cc4)o3)cs2)cc1	-18.3%
O=C(NC1CCC(O)CC1)c1ccc(S(=O)(=O)NCc2ccco2)cc1 (stereo not drawn)	-14.7%
CC(=O)N1CCc2c(sc(NC(=O)CCS(=O)(=O)c3ccccc3)c2C#N)C1	-99.8% (active)
Cn1c(N)c(C(=O)COC(=O)c2ccc3ccccc3c2)c(=O)n(C)c1=O	7.39%
Cc1ccn(-c2cccc(-n3ccc(C)n3)n2)n1	65.3%
O=S(=O)(Nc1ccc(-c2ccc(N3CCOCC3)nn2)cc1)c1cc(Cl)ccc1Cl	-19.8%
Cc1ccc(CSc2nc3cccnc3n2Cc2ccc(C(=O)NC3CC3)cc2)cc1	112%
Cc1ccccc1Cn1nc(C)c(NC(=O)c2cc(-c3ccc(F)cc3)on2)c1C	-10.2%
COC(=O)C1=CN(c2c(C)cc(C)cc2C)C(N)=C(C#N)C1c1cccc(F)c1 (stereo not drawn)	-18.9%
Cc1ccc(NC(=O)CCNC(=O)c2ccc([N+](=O)[O-])cc2)cc1S(=O)(=O)N1CCOCC1	-102% (active)
Cc1ccc(CC2CC(=O)N(c3nc(C)cc(C)n3)C2=O)cc1 (stereo not drawn)	-6.32%
CCOC(=O)C(O)(c1ccc(NC(=O)c2ccco2)c(OC)c1)C(F)(F)F (stereo not drawn)	8.29%
COC(=O)[C@@]1(C#N)CC(=O)N([C@@H](C)c2ccccc2)[C@H]1c1ccccc1	-35.4%
O=C(CC(NCc1cccnc1)C(=O)O)Nc1ccc(O)cc1 (stereo not drawn)	5.47%
